Article PMC4336329 (PLoS ONE, 2015)
Hit rate of the full screen: of about 310,000 compounds, about 14,000 (4.5%) showed an effect of 50% or more. The effect is printed as a negative number. Only a selection was taken, and strong results are over-represented in it overall.

Target: human ether-à-go-go-related gene (hERG) potassium channel (human, UniProt Q12809)
Assay: primary screen, population patch clamp on CHO cells stably expressing hERG; higher = less effect of the substance
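Also: peak tail current of the secondary pulse compared with the same well before compound.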

Sequence of human ether-à-go-go-related gene (hERG) potassium channel (Q12809 whole entry, looked up): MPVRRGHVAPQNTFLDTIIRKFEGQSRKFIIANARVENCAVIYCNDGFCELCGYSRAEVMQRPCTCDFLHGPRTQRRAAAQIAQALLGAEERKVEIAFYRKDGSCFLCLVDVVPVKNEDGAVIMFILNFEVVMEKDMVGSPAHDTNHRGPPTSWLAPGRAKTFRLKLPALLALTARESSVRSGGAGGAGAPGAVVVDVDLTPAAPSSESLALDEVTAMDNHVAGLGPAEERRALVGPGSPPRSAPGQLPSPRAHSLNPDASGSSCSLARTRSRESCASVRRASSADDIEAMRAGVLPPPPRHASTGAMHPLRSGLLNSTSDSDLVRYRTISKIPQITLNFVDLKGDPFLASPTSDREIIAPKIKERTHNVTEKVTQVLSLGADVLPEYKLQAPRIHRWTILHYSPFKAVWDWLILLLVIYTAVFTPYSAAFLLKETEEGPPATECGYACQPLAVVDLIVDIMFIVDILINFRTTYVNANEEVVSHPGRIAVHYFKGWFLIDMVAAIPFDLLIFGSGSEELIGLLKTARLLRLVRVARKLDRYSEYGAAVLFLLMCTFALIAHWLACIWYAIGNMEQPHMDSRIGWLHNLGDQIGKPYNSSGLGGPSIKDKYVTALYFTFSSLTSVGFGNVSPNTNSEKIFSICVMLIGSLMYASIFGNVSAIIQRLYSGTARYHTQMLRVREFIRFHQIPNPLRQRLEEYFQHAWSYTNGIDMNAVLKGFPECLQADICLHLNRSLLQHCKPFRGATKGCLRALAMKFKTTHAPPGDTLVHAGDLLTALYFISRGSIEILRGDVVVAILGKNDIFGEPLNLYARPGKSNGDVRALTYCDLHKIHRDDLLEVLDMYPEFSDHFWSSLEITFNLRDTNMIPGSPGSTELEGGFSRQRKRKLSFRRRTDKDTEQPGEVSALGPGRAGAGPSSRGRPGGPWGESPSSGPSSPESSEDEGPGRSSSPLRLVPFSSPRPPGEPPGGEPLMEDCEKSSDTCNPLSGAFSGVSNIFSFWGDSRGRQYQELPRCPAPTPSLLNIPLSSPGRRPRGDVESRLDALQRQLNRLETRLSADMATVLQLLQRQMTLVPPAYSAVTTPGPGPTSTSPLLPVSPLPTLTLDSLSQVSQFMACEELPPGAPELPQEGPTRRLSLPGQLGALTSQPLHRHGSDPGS

Row | SMILES | hERG current change (%, negative = inhibition) at 10uM [%]
1 | O=C(NCc1ccccc1F)C(=O)NCC1OCCCN1S(=O)(=O)c1cccs1 (centres unmarked) | 9.19
2 | COCCn1c(=NC(=O)CN2C(=O)CCC2=O)sc2cc(S(N)(=O)=O)ccc21 | -9.48
3 | CCOC(=O)c1c(C)[nH]c(C(=O)CSc2ccccc2)c1C | 3.05
4 | CCOC(=O)c1cnc2ccccc2c1Nc1ccc2c(c1)OCCO2 | -12.3
5 | Cc1ccc(C(=O)N/C(=C/c2cccc([N+](=O)[O-])c2)C(=O)NC(C)C)cc1 | -51.8
6 | CC(C)Cn1c(N)c(C(=O)COC(=O)c2ccc(F)cc2)c(=O)n(C)c1=O | 17.1
7 | N#C/C(=C\c1cccnc1)c1ccccc1[N+](=O)[O-] | 4.04
8 | Cc1ccccc1NC(=S)N(Cc1cccs1)C1CCCC1 | 5.42
9 | CN1CCN(CCC(=O)N/N=C/c2cc([N+](=O)[O-])ccc2O)CC1 | 1.18
10 | O=C(CSc1ccccn1)Nc1ccc2c(c1)OCCO2 | 8.07
11 | Cc1nn(Cc2ccccc2)c(C)c1C(=O)N1CCN(CC(=O)Nc2ccccc2Cl)CC1 | -50.3
12 | CCOC(=O)C1(Cc2ccccc2)CCN(CC2CC=CCC2)CC1 (centres unmarked) | -54.9
13 | COc1ccc(NC(=O)CC2C(=O)N(c3ccc(OC)cc3)C(=O)N2C(C)C)cc1 (centres unmarked) | -5.34
14 | CN1CCc2nc3ccc(F)cc3c(C(N)=O)c2C1.Cl | -4.4
15 | Cc1cccc(CNc2ncc(-c3cccc([N+](=O)[O-])c3)n2C)c1.O=C(O)C(=O)O | -71.1
16 | O=C(N/N=C/c1cccnc1)c1ccc2c(c1)OCCO2 | 8.1
17 | Cc1cccc2c(CC(=O)Nc3ccccc3)noc12 | -0.38
18 | Cc1ccccc1CC(=O)Nc1ccc2c(c1)CCC2 | 18.3
19 | O=C(Nc1cccnc1Cl)c1cc([N+](=O)[O-])ccc1Cl | 9.09
20 | O=S(=O)(c1ccccc1)N1CCN(Cc2cccc(Cl)c2)CC1 | -18.1
21 | O=C(NCCN1CCOCC1)c1cccc(Br)c1 | -3.21
22 | Cl.N=c1n(CCN2CCCCC2)c2ccccc2n1CC(O)c1ccco1 (centres unmarked) | -55.2
23 | CCN(CC)CCCNC(=O)c1ccc2c(Cl)c3c(nc2c1)CCCC3 | -48.7
24 | CC1(C)OC(=O)C(=CNc2cccc(C(=O)O)c2)C(=O)O1 | 18.7
25 | O=C(C1=C[C@@H](c2coc3ccccc3c2=O)C[C@@H](OCCCCO)O1)N1CCN(Cc2ccccc2)CC1 | -57.9
26 | COc1ccc(CCN(C)CC(O)COc2ccc(C(C)=O)cc2OC)cc1OC (centres unmarked) | -21.6
